ELG1 genotoxic: genotoxicity induction in ELG1-luciferase HEK293T cells; HEK293T ELG1-luciferase reporter, luminescence, 16 h; Potency, µM (highest dose often 46 µM), inactives show at the highest dose activity change, positive = activation, most hits filed as activators; AID 504466; hit rate 1.3% among 330,000; also: % of control where 0% means no effect; nearly all actives have a fitted effect of over 60% in size
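HEK293T cells expressing luciferase-tagged ELG1 were treated with compound or DMSO for 16 hr at 37°C. Luciferase activity was then read after 30 min with ONE-Glo at room temperature; rising signal flags genetic stress.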
FLuc counter: inhibits or activates purified firefly luciferase, miR-21 counter-screen; hit rate 6.9% among 360,000; purified FLuc, Km substrates, luminescence inhibition; AID 588342; Potency, µM (highest dose often 57.5 µM), for inactives: at the highest dose activity change, negative = inhibition, actives largely listed as inhibitors;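 also: plate controls were vehicle for no effect and reference inhibitor for full effect; nearly all actives have a fitted effect of over 55% in size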
Target sequence (P08659 whole entry, looked up): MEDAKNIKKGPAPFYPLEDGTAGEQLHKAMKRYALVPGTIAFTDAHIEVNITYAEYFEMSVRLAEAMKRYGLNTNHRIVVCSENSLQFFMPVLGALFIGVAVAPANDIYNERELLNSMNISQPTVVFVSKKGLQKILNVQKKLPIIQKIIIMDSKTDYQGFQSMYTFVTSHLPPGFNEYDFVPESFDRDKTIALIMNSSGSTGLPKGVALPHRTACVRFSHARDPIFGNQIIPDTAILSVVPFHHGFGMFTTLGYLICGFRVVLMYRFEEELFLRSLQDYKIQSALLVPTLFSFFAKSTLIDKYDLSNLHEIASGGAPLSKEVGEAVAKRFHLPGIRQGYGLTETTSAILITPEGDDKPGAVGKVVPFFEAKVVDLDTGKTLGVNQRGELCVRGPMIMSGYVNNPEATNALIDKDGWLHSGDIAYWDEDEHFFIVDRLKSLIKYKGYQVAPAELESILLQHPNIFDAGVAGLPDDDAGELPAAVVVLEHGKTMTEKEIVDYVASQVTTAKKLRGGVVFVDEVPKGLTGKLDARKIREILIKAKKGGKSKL
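Purified P. pyralis luciferase, 10 nM final, with Km-level 10 uM D-luciferin and 10 uM ATP in 50 mM Tris acetate pH 7.5, 10 mM Mg acetate, 0.01% Tween-20, 0.05% BSA; 6-point qHTS titration about 60 µM downward; luminescence read.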
Rab9 prom act: Rab9 promoter activation. Huh7 Rab9 promoter-luciferase reporter, luminescence, 24 h. Potency, µM (titrated, usually from 9.22 µM), for inactives: at the top dose activation, negative = inhibition, actives largely listed as activators. hit rate 2.8% among 320,000. AID 485297; also: % of control where 0% means no effect; nearly all actives have a fitted effect of over 60% in size
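Quantitative HTS format; Huh7 Rab9-luciferase reporter cells (1500/well) receive compound 2 h post-plating, incubate 24 h at 37 °C, then get luciferase reagent for 10 min before luminescence reading.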
NPC1 promoter act: NPC1 promoter activation. Huh7 NPC1 promoter luciferase reporter, 24 h. AID 485313. hit rate 2.4% among 320,000. Potency, µM (series often up to 9.22 µM), for inactives: at the top dose activation, hits mostly activators; also: % of control where 0% means no effect; nearly all actives have a fitted effect of over 60% in size
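Cells: Huh7 expressing luciferase under the NPC1 promoter, 1500/well. Seeded 2 h, compound added, incubated 24 h at 37 °C. Luciferase reagent, 10 min ambient, then luminescence.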
ELG1 DNA repair: blocks ELG1-dependent DNA repair in HEK293T cells; HEK293T ELG1-luciferase reporter, luminescence, 16 h; DNA damage induced by 5-fluorouridine; Potency, µM (doses to about 46.1 µM), without a hit: top-dose activity change, negative = inhibition, most hits filed as inhibitors; hit rate 2.3% among 330,000; AID 504467; also: % is scaled to controls: 0 for no effect and ±100 for the full control effect; nearly all actives have a fitted effect of over 55% in size
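HEK293T cells expressing luciferase-tagged ELG1 (2,000/well) received 5-Fluorouridine plus compound or DMSO for 16 hr at 37 °C. Luciferase was read by ONE-Glo luminescence after 30 min at room temperature.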
SMN2 splice up: SMN2 splice variant enhancement. HEK293 SMN2-luciferase splicing reporter, luminescence, 30-36 h. Potency, µM (titrated, usually from 46.1 µM), inactives show at the top dose activity change, positive = activation, actives largely listed as activators. hit rate 2.8% among 210,000; also: % of control where 0% means no effect; nearly all actives have a fitted effect of over 55% in size
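qHTS luciferase splicing reporter: luminescence rises when SMN2 exon 7 is included in transfected HEK293 cells. Compound exposure lasted 30-36 h at 37C, with 4.5 mM final sodium butyrate as control, followed by a ONE-Glo read.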
* marks the source's active call; other numbers are inactive results; ? = inconclusive; nt = no result shown; [ ] = remark or other dose. In the library only some 9.2% were active in any assay of this set; here they are far more common. Calls follow the shape of the dose curve; as a rule, active = well fitted curve in the direction sought with a large enough effect; inconclusive = small, poorly fitted or top-dose-only effect, or another doubt; inactive = no such curve, though single readings can be large; an effect the other way counts as inactive or inconclusive. Potency is read from the fitted curve at half-maximal effect.

SMILES	ELG1 genotoxic	FLuc counter	Rab9 prom act	NPC1 promoter act	ELG1 DNA repair	SMN2 splice up
CC1=C/C(=C(\c2cc(C)c(O)c(Br)c2)c2ccccc2S(=O)(=O)O)C=C(Br)C1=O	-25%	9.5µM*	-13%	-9%	?	nt
Cc1ccc(SCC(=O)OCC(=O)NC(C)c2ccc(Br)cc2)cc1 (centres undefined)	7%	1%	-9%	-2%	5%	nt
Cc1ccccc1OCc1nc2c3cnn(C)c3ncn2n1	5.8µM*	?	2.8µM*	4µM*	?	?
CCOc1ccc(NC(=O)c2cccnc2C(=O)O)cc1	8%	?	4%	9%	?	8%
Cc1ccc(Cl)cc1-n1ncc2c(N3CCCCCC3)ncnc21	nt	-13%	nt	nt	nt	nt
Cc1ccn2c(Nc3ccc4c(c3)OCCO4)c(-c3ccc(Cl)s3)nc2c1	nt	6µM*	nt	nt	nt	21%
O=C(Nc1nc2ccccc2[nH]1)Nc1ccccc1F	1.2µM*	1.1µM*	?	?	?	nt
Cc1csc(NC(=O)c2ccc3nc[nH]c3c2)n1	11%	4.3µM*	0.5µM*	?	?	nt
COc1cc(C)ccc1OCc1cc(C(=O)NC(C)Cn2cncn2)no1 (centres undefined)	?	?	1.6µM*	2.2µM*	?	nt
COCCNC(=O)/C(C#N)=C/c1ccc(-c2ccc(S(=O)(=O)N3CCOCC3)cc2)o1	-6%	1%	-3%	-2%	16µM*	-2%
CC(C)(C)OC(=O)C[C@@H]1C/C=C\C[C@H](CC(=O)N(CCO)Cc2ccccc2)C(=O)NC[C@@H](c2ccccc2)OC1=O	2%	nt	nt	nt	-17%	nt
C=CCc1c(C)nc2cc(-c3ccc(C)cc3)[nH]n2c1=O	1.8µM*	3µM*	?	1.6µM*	?	nt
CCc1ccc(CNC(=O)C2CCN(c3nnc(-n4c(C)ccc4C)s3)CC2)cc1	nt	-11%	nt	nt	nt	-8%
COC(=O)c1nn(-c2ccccc2)nc1-c1nn(-c2ccccc2)nc1C(=O)OC	?	2.4µM*	6%	9%	0%	4%
COc1ccccc1Oc1ccc2c(c1)C(=O)N(CC1CCCO1)C2=O (centres undefined)	-2%	19µM*	28%	8%	-4%	nt
Cc1ccc(/C=C/C(=O)OCC(=O)Nc2cccc(S(=O)(=O)N(C)C)c2)o1	-1%	21µM*	-2%	2%	-13%	6%
Cc1cc(/C=N/NC(=O)c2ccc(O)cc2)c(C)n1CC(C)C	?	6µM*	?	23%	?	nt
O=C(COc1ccc(S(=O)(=O)NC2CCCCC2)cc1)N1CCN(c2ccc(F)cc2)CC1	-12%	0%	-13%	-1%	9.2µM*	-49%
CC1=C(C(=O)OCC2CCCCC2)C(c2ccc(Cl)cc2Cl)CC(=O)N1 (centres undefined)	nt	2%	nt	nt	nt	-1%
CCN(C(=O)COc1cc(=O)n(CC)c2ccccc12)c1cc(Cl)ccc1OC	-12%	-1%	4%	-4%	21µM*	-7%
CCOC(=O)C1(CC2CC2)CCN(Cc2ccc3cccc(F)c3n2)CC1	0%	-2%	-4%	-2%	-12%	nt
Cc1ccc(Nc2nnc(SCC(=O)Nc3cc(C(=O)O)ccc3C)s2)c(C)c1	-1%	?	-7%	4%	2%	nt
CCOc1ccc(-c2cc(NC(=O)c3cccc(Cl)c3)c(C(=O)OC)s2)cc1	nt	0%	nt	nt	nt	14%
CSc1ccc(/C=N/n2c(COc3ccccc3)n[nH]c2=S)cc1	0%	-9%	-8%	-2%	5%	nt
Nc1c(C(=O)c2ccccc2)sc2snc(SCC(=O)c3ccccc3)c12	2%	7.6µM*	29%	16%	13%	3%
SMILES	ELG1 genotoxic	FLuc counter	Rab9 prom act	NPC1 promoter act	ELG1 DNA repair	SMN2 splice up
Cn1cc(-c2nnc(-c3ccccc3)o2)c2ccccc21	?	0.67µM*	2.2µM*	2.5µM*	?	2.5µM*
CCCCN(C)C(=O)C(Cc1ccccc1)NS(=O)(=O)c1ccc2c(c1)c(=O)n(C)c(=O)n2C (centres undefined)	-15%	-6%	-8%	-3%	15µM*	13%
CN(C)c1ccc(/C=N\NC(=S)SCN2C(=O)C3CCC(C)(C2=O)C3(C)C)cc1 (centres undefined)	1%	8.5µM*	10%	4%	?	-8%
Cc1nnc(SC(C)C(=O)NCC2CCCO2)s1 (centres undefined)	0%	-3%	1%	2%	9%	nt
CCOc1cc(/C=N/n2c(C)nnc2C)ccc1O	9%	1%	-4%	3%	?	nt
N#C/C(=C\c1cc([N+](=O)[O-])c(N2CCOCC2)cc1N1CCOCC1)c1nc2ccccc2[nH]1	-6%	-2%	-1%	-2%	21µM*	1%
CCOc1ccc(-n2c(=O)c3c4c(sc3n(Cc3cccc(C)c3)c2=O)CCCC4)cc1	nt	0%	nt	nt	nt	6%
CNC(=O)/C(C#N)=C\c1ccc(CNS(=O)(=O)c2ccc(Cl)cc2)o1	-2%	1%	6%	-3%	7%	11%
CC1=NN(Cc2ccccc2)C(=O)/C1=C\c1ccc(N(C)C)cc1	7%	11µM*	-1%	1%	16%	7%
c1ccc2[nH]c(-c3cscn3)nc2c1	?	13µM*	?	?	?	13µM*
CCOC(=O)[C@H]1[C@H]2COc3ccccc3[C@@H]2N2C(=O)CN(CC3CCCO3)C(=O)[C@@]12C (some centres undefined)	6%	nt	nt	nt	?	nt
CC(=O)N1N=C(c2cccnc2)OC1c1ccc(C(C)C)cc1 (centres undefined)	10%	?	-8%	-2%	24%	10%
Cc1cccc2cc3c(N)c(C(=O)N4CCOCC4)sc3nc12	?	3.8µM*	0.56µM*	?	?	11µM*
Cc1cccnc1Nc1nc(-c2ccc(F)cc2)cs1	13µM*	2.7µM*	2.8µM*	1.4µM*	?	nt
O=C(c1ccc(CNS(=O)(=O)c2ccc(Br)cc2)cc1)N1CCCCCC1	-8%	0%	-7%	-7%	?	nt
COc1cc(C(=O)NCCCN2CCCC2=O)cc(Br)c1OCc1ccccc1	-5%	1%	-1%	-3%	?	nt
Cc1nn(C)c(C)c1S(=O)(=O)N(CC(=O)NCCc1ccccc1)c1ccc(C(C)C)cc1	nt	0%	nt	nt	nt	-9%
Nc1nnc(SCC(=O)Nc2nnc(-c3ccccc3)o2)s1	0%	?	-2%	1%	-5%	nt
CCCCc1c(C)c2ccc(OCC(C)=O)cc2oc1=O	5.2µM*	19µM*	2.8µM*	3.2µM*	?	16µM*
Oc1[nH]c(=S)sc1/C=C1\C(c2ccccc2)=Nc2ccccc21	0%	?	9%	9%	5%	-10%

High-throughput results (PubChem BioAssay)
